From publication PMC4336329 (PLoS ONE, 2015)
Among all 310,000 compounds or so, about 14,000 (4.5%) showed an effect of 50% or more. Effects have a minus sign here. The full list was thinned out, with strong results kept by preference.

target: human ether-à-go-go-related gene (hERG) potassium channel (human, UniProt Q12809); test: primary screen, population patch clamp on CHO cells stably expressing hERG; higher = less effect of the substance
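Further: peak tail current of the secondary pulse compared with the same well before compound.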

human ether-à-go-go-related gene (hERG) potassium channel, sequence (Q12809 whole entry, looked up): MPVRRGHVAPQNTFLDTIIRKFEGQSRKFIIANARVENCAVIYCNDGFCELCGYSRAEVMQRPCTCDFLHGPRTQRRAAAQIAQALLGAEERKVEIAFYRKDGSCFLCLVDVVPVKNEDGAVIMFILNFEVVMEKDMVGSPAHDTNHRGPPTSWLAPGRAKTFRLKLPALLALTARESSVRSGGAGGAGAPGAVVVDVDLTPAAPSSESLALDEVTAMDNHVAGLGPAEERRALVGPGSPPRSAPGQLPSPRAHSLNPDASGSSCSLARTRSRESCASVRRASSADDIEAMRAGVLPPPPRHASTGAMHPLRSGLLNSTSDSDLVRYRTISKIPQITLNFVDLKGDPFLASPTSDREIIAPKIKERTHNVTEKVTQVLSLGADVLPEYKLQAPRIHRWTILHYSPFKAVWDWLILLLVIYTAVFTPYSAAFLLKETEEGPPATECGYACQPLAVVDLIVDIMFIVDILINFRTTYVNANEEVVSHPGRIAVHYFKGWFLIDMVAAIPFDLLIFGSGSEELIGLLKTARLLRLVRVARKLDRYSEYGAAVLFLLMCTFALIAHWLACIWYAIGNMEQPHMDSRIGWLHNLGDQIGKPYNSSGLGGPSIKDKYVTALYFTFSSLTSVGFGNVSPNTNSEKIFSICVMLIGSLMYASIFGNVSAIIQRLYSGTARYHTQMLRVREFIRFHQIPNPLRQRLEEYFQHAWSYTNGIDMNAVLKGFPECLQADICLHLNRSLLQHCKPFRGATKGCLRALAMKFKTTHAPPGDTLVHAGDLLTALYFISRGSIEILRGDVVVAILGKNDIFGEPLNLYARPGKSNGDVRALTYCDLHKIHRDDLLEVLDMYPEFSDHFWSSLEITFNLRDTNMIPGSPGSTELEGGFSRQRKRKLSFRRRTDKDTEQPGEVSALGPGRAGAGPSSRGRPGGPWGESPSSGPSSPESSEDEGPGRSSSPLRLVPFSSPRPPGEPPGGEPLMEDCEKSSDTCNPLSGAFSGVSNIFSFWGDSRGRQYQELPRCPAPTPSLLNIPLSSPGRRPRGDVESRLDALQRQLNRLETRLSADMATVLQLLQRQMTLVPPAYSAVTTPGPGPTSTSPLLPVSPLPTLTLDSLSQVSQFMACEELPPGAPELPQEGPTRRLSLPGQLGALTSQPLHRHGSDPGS

Row | SMILES | hERG current change (%, negative = inhibition) at 10uM [%]
1 | COc1ccccc1C(=O)NCCC(=O)N(Cc1ccco1)Cc1cccs1 | -21.3
2 | CCOc1ccc(Nc2c3ccccc3nc3ccccc23)cc1 | -42.4
3 | CCN1CCC(NCCc2ccc(F)cc2)CC1 | -0.893
4 | O=C(/C=C/c1ccc(F)cc1)NC(=S)N1CCCCC1c1cccnc1 (stereo not shown) | -68.1
5 | Cc1nc2ccccc2nc1CSc1nncs1 | 5.39
6 | Cc1ccc(S(=O)(=O)CCC(=O)N(Cc2nnc(-c3ccc(Cl)cc3)o2)C2CC2)cc1 | -12.7
7 | OCC1(CCOc2ccccc2)CCN(Cc2ccc3c(c2)OCCO3)CC1 | -75.1
8 | Clc1cccc(Cl)c1OCCOCCNCc1ccccc1.O=C(O)C(=O)O | -31.2
9 | COc1ccc(C(=O)NC(C)c2nnc(SCC(=O)NC3CCCC3)n2C)cc1 (stereo not shown) | 4.98
10 | O=C(CN1CCC(NC(=O)Nc2ccccc2)CC1)Nc1ccc([N+](=O)[O-])cc1 | -64.4
11 | COc1ccc(Cl)cc1NC(=O)COC(=O)c1c(-c2ccccc2)noc1C | -2.53
12 | O=C(CNCc1ccccc1)Nc1ccc(Oc2ccccc2)cc1 | -18.7
13 | Cc1noc(/C=C/c2cccs2)c1S(=O)(=O)N1CCC(C(=O)NCCCN2CCC(C)CC2)CC1 | -83.7
14 | O=C(CSc1nnc(-c2cccs2)o1)N1CCCc2ccccc21 | 3.02
15 | CC1CCCN(C(=O)COc2ccc(-c3ccccc3)cc2)C1 (stereo not shown) | -35.5
16 | COc1cc(/C=N/NC(=O)CCN2CCN(c3ccccc3)CC2)cc(OC)c1OC | -22.2
17 | CCCC(=O)N1CCN(c2ccc(NC(=S)NC(=O)c3cccc(C)c3)cc2)CC1 | -18.3
18 | CCOC(=O)N1CCN(CC(O)c2ccc3cc[nH]c3c2)CC1 (stereo not shown) | -30.4
19 | O=C(c1ccccn1)N1CCCC(N2CCN(c3cccc(C(F)(F)F)c3)CC2)C1 (stereo not shown) | -28.8
20 | O=C(Nc1ccc(NC(=O)C2CC2)nc1)c1cccs1 | 14
21 | COc1ccc(Cl)cc1NC(=O)CN(C)C(=O)c1ccc2n[nH]nc2c1 | -13.8
22 | COc1ccc(C(=O)N2CCN(CCCc3ccccc3)CC2)cc1OC.O=C(O)C(=O)O | -73.3

Row | SMILES | hERG current change (%, negative = inhibition) at 10uM [%]
23 | COc1ccc(OC)c(NC(=O)CCN2CCN(Cc3ccccc3)CC2)c1.Cl | -32.9
24 | COc1ccccc1C(CNC(=O)c1ccc(NS(=O)(=O)c2ccc(F)c(C)c2)cc1)N1CCCC1 (stereo not shown) | -58.1
25 | c1nc(NCC2(N3CCOCC3)CCCCC2)c2ccsc2n1 | -73.3
26 | CCN(CC(=O)Nc1ccc(NC(C)=O)cc1)C(=O)c1oc2ccccc2c1C | -20.2
27 | C[C@@]12C(=O)N(c3ccc(C(F)(F)F)cc3)C(=O)N1[C@@H]1c3ccccc3OC[C@@H]1[C@H]2c1ccccc1 | 20
28 | CCCOc1ccc(C2C(=O)N(C3CCCCCC3)CC(=O)N2Cc2ccco2)cc1OC (stereo not shown) | -36.7
29 | CC(NC(=O)CNC(=O)c1ccccc1F)c1ccc(-n2ccnc2)cc1 (stereo not shown) | -64
30 | CN(C)S(=O)(=O)c1ccc(Cl)c(NC(=O)COC(=O)/C=C/c2ccc3ccccc3n2)c1 | 1.53
31 | CC(C)n1cc(CN2CCC(n3nccc3NC(=O)C3CCCC3)CC2)cn1 | -1.92
32 | O=C(c1ccc(NS(=O)(=O)c2ccccc2)cc1)N1CCCCCC1 | -11.9
33 | COc1ccccc1CNc1ncnc2c1cnn2-c1ccccc1 | -12.1
34 | Cn1c(SCC(=O)N2CCOCC2)nnc1-c1ccncc1 | 16.3
35 | N#CC[C@H](c1ccccc1)N1CCN(Cc2ccccc2)CCC1=O | -1.88
36 | CCOc1cccc2cc(C(=O)NCc3cccnc3)c(=O)oc12 | -1.94
37 | CCS(=O)(=O)Nc1cccc(C2=NN(S(C)(=O)=O)C(c3cccs3)C2)c1 (stereo not shown) | -11.1
38 | COc1ccccc1S(=O)(=O)Cc1ccc(C(=O)NCc2ccc(C)cc2)o1 | -28.4
39 | COC(=O)c1ccc2c(=O)[nH]c(CCl)nc2c1 | 10.7
40 | Cn1c(=O)c2c(SC3CCCC3)nc(C3CC3)nc2n(C)c1=O | 18.8
41 | CCc1nnc(NC(=O)CSc2ccc(-c3ccccc3OC)nn2)s1 | -7.08
42 | COc1ccc(-c2nn3c(-c4ccccn4)nnc3s2)cc1OC | 10.6
43 | CCN(CC)CCN(C(=O)/C=C/c1cccs1)c1nc2ccc(C)cc2s1.Cl | -10.8
44 | Cc1occc1C(=O)NC1CCCN(Cc2ccc(Cl)cc2)C1 (stereo not shown) | -38.4

Row | SMILES | hERG current change (%, negative = inhibition) at 10uM [%]
45 | O=C(C1CCCN(S(=O)(=O)c2ccc(F)cc2)C1)N(Cc1cccs1)C1CC1 (stereo not shown) | -78.2
46 | CCN(C(=O)c1cc2c(=O)n3cccc(C)c3nc2n1CCCOC)C1CCCCC1 | -44.1
47 | COc1ccc(/C=N/NC(=O)C(=O)Nc2ccccn2)cc1OC | -27.2
48 | CCC(C)NC(=O)C1CCN(c2nc(OC)nc(OC)n2)CC1 (stereo not shown) | -4.66
49 | NCC(c1ccccc1Cl)c1c[nH]c2ccccc12 (stereo not shown) | 12.8
50 | O=C1c2ccccc2S(=O)(=O)c2cc(C(=O)N3CCN(c4ccc(Cl)cn4)CC3)ccc21 | -33.1
51 | COC(=O)c1cccc(Cn2cc([N+](=O)[O-])cn2)c1 | 8.41
52 | CCN(CC)CC#CCC(O)(c1ccccc1)c1ccc(Br)cc1.Cl (stereo not shown) | -50.1
53 | COc1ccc(OCC(=O)N2CCN(S(=O)(=O)c3ccccc3[N+](=O)[O-])CC2)cc1 | -31.2
54 | CC1(C)N=C(N)NC(Nc2ccccc2Cl)=N1 | 20.9
55 | Cc1c(C(=O)N2CCN(S(C)(=O)=O)CC2)oc2ccccc12 | 3.49
56 | COCCNc1c2c(c(C#N)c3nc4ccccc4n13)CCCC2 | -44.1
57 | N#Cc1ccc(C(=O)OCCc2cc3ccccc3c(=O)o2)cc1 | -29
58 | C=CCNC(=O)Nc1cc(Cl)ccc1OC | 7.65
59 | Cc1ccc2c(c1)NC(=O)C(CC(=O)NCCCN1CCN(c3cc(C)ccc3C)CC1)O2 (stereo not shown) | -61.4
60 | Cn1ncc(Cl)c1C(=O)NNC(=O)Nc1cccc2ccccc12 | 7.09
61 | COc1ccc(C(=O)C2CCCN(Cc3ccc(C#CCCO)cc3)C2)c(OC)c1 (stereo not shown) | -51.2
62 | Cc1ccc(-n2ncc3c2CCCC3NC(=O)c2csnn2)cc1C (stereo not shown) | -33.2
63 | O=c1oc2ccccc2cc1N1CCOCC1 | -7.08
64 | CCN1CCN(CCOc2cccc(Oc3ccccc3)c2)CC1.O=C(O)C(=O)O | -61.1
65 | COc1ccc(CN(CCC(c2ccc(F)cc2)C2CCOC(C)(C)C2)C(=O)c2ccco2)cc1 (stereo not shown) | -52.1
66 | O=C(Cn1ncc2c([nH]c3ccccc32)c1=O)NCCc1ccccc1 | 3.06

Row | SMILES | hERG current change (%, negative = inhibition) at 10uM [%]
67 | CC(=O)Nc1cc(NC(C)=O)cc(-c2nc3ccccc3[nH]2)c1 | 3.84
68 | CCOC(=O)c1cc(C#N)c(C)nc1N(CC)CC | -3.53
69 | CCOC(=O)c1ccc(NC(=O)CNC(=O)c2ccco2)cc1 | 13.8
70 | Cc1ccc(NS(=O)(=O)c2ccc(NC(=O)N3CCCCC3)cc2)cc1 | 8.78
71 | C=CCn1cc(C(=O)NCc2ccc(Cl)cc2)c(=O)c2cc(S(=O)(=O)N(CC)CC)ccc21 | -22.5
72 | CCOC(=O)N1CCN(Cc2nc3cc(NC(=O)c4cccs4)ccc3n2CC)CC1 | -55.3
73 | COc1ccc(Cl)cc1NC(=O)CCN1CCN(Cc2ccccc2)CC1 | -64.6
74 | O=C(Nc1ccc2c(c1)OCO2)N1CCN(c2ccccc2Cl)CC1 | -32.3
75 | O=C(c1cc(F)c(F)cc1Cl)N1CCN(c2ccc([N+](=O)[O-])c3ncccc23)CC1 | -67.4
76 | CCC(C)(C)c1ccc(Oc2cccc(C(=O)O)c2)cc1 | 11.5
77 | O=C(COc1cccc(Cl)c1)Nc1ccc2c(c1)CCC2 | -3.73
78 | COCCOC(=O)c1c(N)n(CCCN2CCOCC2)c2nc3ccccc3nc12 | -53.3
79 | O=[N+]([O-])c1ccc(O)c(Nc2c([N+](=O)[O-])ccc3nonc23)c1 | 16
80 | CC(=O)Nc1ccc(S(=O)(=O)Nc2ccc3c(c2)OCO3)cc1 | 17.2
81 | CCOC(=O)C(NC(C)=O)C(=O)Nc1ccc(C)cc1C (stereo not shown) | 15.7
82 | O=C(NCCCn1ccnc1)c1ccc(Br)c(S(=O)(=O)N2CCOCC2)c1 | -7.41
83 | CCN(c1ccc2c(c1)OCO2)S(=O)(=O)c1cc(Br)cc2c1N(C(=O)C1CC1)CC2 | 8.05
84 | COc1ccc(CNC(=O)c2cccc3c2C(=O)N(CC2CCCO2)C3)cc1 (stereo not shown) | -34.5
85 | O=C(CCc1ccccc1O)N/N=C/c1ccc(Sc2cccc3cccnc23)o1 | 21.8
